SMILES strings stand for the structures. About 13,000 (27%) of roughly 48,000 compounds showed an effect of 50% or more. Some of the results follow.

The source of these data is ChEMBL document CHEMBL3988442, “University of Dundee, Small-Polar-MMV Screening Library” (2021).

For this assay, the system named is Wolbachia pipientis. Kind of assay: Anti-Wolbachia Cell-Based Screen. Type of assay: functional. Details: scale not given: in the data most compounds retested in dose-response had high values. To be noted: 5 µM.
With `COCC1CN(S(=O)(=O)c2ccccc2)Cc2ncnn2C1` (configuration not stated), the “Percent Effect” value was 2.623%.

Take `CSc1nc(C2CC2)nc(C)c1C(=O)NCc1ccco1`: the “Percent Effect” value is -1.039%. To `Cc1csc([C@@H]2C[C@@H]3CCN(C(=O)c4cnccn4)C[C@H]3O2)n1` belongs -0.1445%. Then `CCO[C@H]1COC[C@@H]1NC(=O)c1c[nH]nc1C1CCCCC1`, with -0.7852%; and `Cc1nn(C)c(C)c1C(=O)NC(C)CC(=O)c1cccs1` (configuration not stated), with 89.66%; and `Cc1nonc1C1CCCN1CCC(=O)N1CCc2ccccc2C1` (configuration not stated), with 3.529%. For `Cc1[nH]ccc1C(=O)N1CCCN1C(=O)OC(C)(C)C`, the “Percent Effect” value is -3.846%. Regarding `CCS(=O)(=O)N1Cc2ccnn2CC(c2nc(C)no2)C1` (configuration not stated), the “Percent Effect” value was -5.084%. Take `C1CCN(Cc2nnn3c2CN(CC2CC2)CCC3)C1`: the “Percent Effect” value was 3.513%.

As for `CC(C)(C)c1cnc(CN2CCC(NC(=O)C3CCOCC3)CC2)o1`, the “Percent Effect” value is -13.41%.

Regarding `CCC(CC)(CNC(=O)c1cccn1Cc1cccnc1)N(C)C`, the “Percent Effect” value is recorded as -9.831%. Then `COCc1nnc(C(=O)N(C)Cc2cnc3ccccn23)o1`, with -16.21%. Turning to `COc1ccc(NC(=O)CN2CCS(=O)(=O)CC2)cn1`, the “Percent Effect” value is -4.778%.

With `CCN(Cc1nc2c(cnn2C)c(=O)[nH]1)Cc1ccccc1Cl`, the “Percent Effect” value came out at 128.5%. To `CC(Cn1cncc1-c1cnn(C2CCCCC2)c1)N1CCCCC1.Cl` (configuration not stated) belongs 109.8%; to `Cc1cc(N2CCC(C(=O)N(C)C)CC2)nc(-c2ccncc2)n1`, 121.6%; to `CC(C)Cn1cc(NC(=O)NC(C)(C)c2nccs2)cn1`, -7.007%. On to `Cc1nn(C)cc1C1=NS(=O)(=O)N(C)C(C(=O)Nc2ccc(Br)cc2)=C1`, for which the “Percent Effect” value came out at 160.2%. Regarding `CS(=O)(=O)Cc1nc(CNc2c(F)cc(F)cc2F)cs1`, the “Percent Effect” value came out at 22.22%.

For `CN(C)S(=O)(=O)c1csc(C(=O)N2CCSCC2)c1`, the “Percent Effect” value was -1.993%.

`CCOC(C)c1noc(CN(C)C(=O)c2ccncc2)n1` (configuration not stated): the “Percent Effect” value was -13.27%. Then `Cc1ccoc1C(=O)NCC(Cc1ccc(F)cc1)C(N)=O` (configuration not stated), with 7.737%; and `CCc1nc(CCNC(=O)NC2CCN(C(C)C)C2)sc1C` (configuration not stated), with -28.06%.

In the case of `COCCOc1ncccc1C(=O)N1CCCn2ncnc21`, the “Percent Effect” value was -1.947%. Then `CNC(=O)CS(=O)(=O)C1CCN(S(=O)(=O)c2ccccc2Br)CC1`, with 9.932%; and `Cc1ccc(CN2CCC3(CC2)CN(C(=O)c2cnccn2)CCO3)o1.O=C(O)C(F)(F)F`, with 98.59%; and `CCc1ncc(CNCc2cccnc2N(C)C)cn1`, with 101.7%.

With `CC(C)N1CC(C(=O)N2CCC(Oc3ccccc3Cl)CC2)CC1=O` (configuration not stated), the “Percent Effect” value is reported as -11.86%. For `CCn1cnnc1C1CCN(C(=O)c2ccc3ccccc3n2)CC1`, the “Percent Effect” value was found to be 136.7%. To `CNC(=O)[C@@H]1CC[C@@H]2[C@@H](CCN2Cc2cn(C)c3ccccc23)O1.O=C(O)C(F)(F)F` belongs 12.94%; to `CC(O)CN1CCN(C(=O)c2ccc(CN(C)C)cc2)CC1` (configuration not stated), 105.8%; to `CCC(=O)N1CCCC(c2cc(Nc3ncccn3)nc(C)n2)C1` (configuration not stated), -9.589%. For `Cc1ccoc1CNC(C)c1nnc2n1CCCC2` (configuration not stated), the “Percent Effect” value is reported as -17.53%.

On to `CC(C(=O)NC1CC1)n1nc(-c2cccs2)cc(N)c1=O` (configuration not stated), for which the “Percent Effect” value worked out at 130.1%. Then `Cc1ccccc1C(CC(=O)NCc1n[nH]c(N)n1)c1ccccc1` (configuration not stated), with -7.585%. To `CNc1cc(CCNC(=O)C2CCCC2)nc(-c2ccccn2)n1` belongs 117%; to `Cc1nn(CC(=O)N2CCC(Nc3cccnn3)CC2)c(C)c1Cl`, -11.96%. `Cc1nnc(N2C[C@H](OCc3cccnc3)[C@H]3OCCC[C@H]32)s1.O=C(O)C(F)(F)F.O=C(O)C(F)(F)F`: the “Percent Effect” value is recorded as -2.334%. As for `COc1ccc(C(C)NC(=O)NCCCn2cncn2)cc1F` (configuration not stated), the “Percent Effect” value is listed as 3.932%. Then `CCC[C@@H]1CN(Cc2ccc(C(F)(F)F)nc2)C[C@H]1C(=O)O`, with 8.814%; and `Cc1cc(CN2CCOC(CN(C)c3cccnn3)C2)no1` (configuration not stated), with -1.412%; and `O=C(CCNC(=O)c1sccc1-c1ccccc1)NC1CCS(=O)(=O)C1` (configuration not stated), with 26.53%.

Consider `Cc1occc1C(=O)N1CCC2(CCN(Cc3ccccn3)C2=O)C1.O=C(O)C(F)(F)F` (configuration not stated), for which the “Percent Effect” value is reported as 103.9%.

For `CCC(C(=O)NCC1CCN(c2cnn(C)c(=O)c2)CC1)n1cccn1` (configuration not stated), the “Percent Effect” value was 4.446%. Then `CCC(CC)n1nc(C)cc1NC(=O)C1CCCO1` (configuration not stated), with 0.9599%. For `Cc1[nH]ncc1CCCNC(=O)N1CCCC(c2nncn2C)C1` (configuration not stated), the “Percent Effect” value is recorded as 131.8%.

`CCN1Cc2nc(OC)c(CNC(=O)C3CCCN(C)C3)cc2C1=O` (configuration not stated): the “Percent Effect” value came out at 93.23%. As for `CCCNC(=O)Nc1cc2c(cc1SC)OCCO2`, the “Percent Effect” value is 21.87%.

For the compound `O=C1N(Cc2ccc(F)cc2)CCCC12CCN(C1CCSCC1)C2` (configuration not stated), the “Percent Effect” value was -0.8017%. As for `NS(=O)(=O)c1cnn(-c2ccc(NC(=O)CC3CCCC3)cn2)c1`, the “Percent Effect” value amounted to 31.03%. Then `Cc1cnc(N2CCCC(c3ccccc3)C2)nc1-c1ccnn1C` (configuration not stated), with -17.82%; and `O=C(CCCc1ccccn1)N1CCC(Nc2cccnn2)CC1`, with -8.554%.
